This is an account of results in PubChem BioAssay AID602382 (Sanford-Burnham Center for Chemical Genomics, 2012).

This is one part of the list. Unmarked numbers belong to inactive results. No rule for the calls is given here.

The assay can be described thus: spectral interference with molecular beacon fluorescence, dose response, artefact control for DNMT1 inhibitor project, biochemical, fluorescent molecular beacon (AID 602382). The settings on record: spectral interference counter-screen.
Usually IC50 stands for the midpoint of a concentration-inhibition curve. Turning to `COc1ccc(Br)cc1/C=N/Nc1ccc(S(=O)(=O)Nc2ccccc2C(=O)O)cc1[N+](=O)[O-]`, the IC50 is greater than 99 µM.

Consider `Cc1ccccc1NC(=O)CN1C(=O)N/C(=C\c2cccn2-c2cccc(C(=O)O)c2)C1=O`, for which the IC50 is greater than 99 µM.

Take `O=C(CSc1nc2ccccc2c(=O)[nH]1)Nc1nc(-c2ccc(Br)cc2)cs1`: the IC50 was greater than 99 µM.

`COc1ccc(Cc2nnc(NC(=O)Cc3cccs3)s2)cc1`: the IC50 was greater than 99 µM.

As to `O=C(COc1ccc(/C=N/NC(=O)c2ccc(O)cc2)cc1)Nc1ccc([N+](=O)[O-])cc1`, the IC50 is greater than 99 µM.

On to `O=C(Oc1ccc(-c2nc(-c3ccccn3)no2)cc1)c1ccccc1`, for which the IC50 was greater than 99 µM.

Regarding `Cc1ccc(/C=C/C(=O)Nc2ccc([N+](=O)[O-])c(NC(=O)/C=C/c3ccc(C)o3)c2)o1`, the IC50 was greater than 99 µM.

`COc1ccc(C(=O)/C=C/c2ccc(-c3ccccc3)cc2)cc1CSCC(=O)O`: the IC50 is greater than 99 µM.

Take `NC(CSC(c1ccccc1)(c1ccccc1)c1ccc(-c2ccccc2)cc1)C(=O)O` (stereo not given): the IC50 was greater than 99 µM.

For the compound `CCOC(=O)C(NC(=O)CC(C)C)(Nc1sc2c(c1C(N)=O)CCCC2)C(F)(F)F` (stereo not given), the IC50 is greater than 99 µM.
